Screening data (PubChem BioAssay)
Only a selection was taken, and hits are over-represented in it overall.
Sfp inh: blocks B. subtilis Sfp PPTase activity; Q9F4F7; Biochemical Sfp PPTase activity, qHTS; Potency, µM, for the others: largest response in the series, negative = inhibition, usual class: inhibitors; actives 3.5% (n = 310,000); AID 1490;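 also: the enzyme is Sfp with the accession as filed and its product quenches rhodamine fluorescence; 0% = enzyme reaction without inhibitor and -100% = no enzyme wells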
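Compounds were incubated with enzyme (final 15 nM) for 15 min at room temperature before substrate addition started the reaction. Fluorescence at 525 nm excitation, 598 nm emission was recorded immediately and after 30 minutes.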
G9a inh: blocks human histone lysine methyltransferase G9a. Q96KQ7. G9a H3K9 monomethylation, AlphaScreen, 2 h. Potency, µM (highest dose often 102 µM), inactives show at the highest dose activity, negative = inhibition, actives largely listed as inhibitors. actives 8.8% (n = 350,000); also: % is scaled to controls: 0 for no effect and ±100 for the full control effect; nearly all actives have a fitted effect of over 75% in size
Target sequence (Q96KQ7 913-1193 limits assumed): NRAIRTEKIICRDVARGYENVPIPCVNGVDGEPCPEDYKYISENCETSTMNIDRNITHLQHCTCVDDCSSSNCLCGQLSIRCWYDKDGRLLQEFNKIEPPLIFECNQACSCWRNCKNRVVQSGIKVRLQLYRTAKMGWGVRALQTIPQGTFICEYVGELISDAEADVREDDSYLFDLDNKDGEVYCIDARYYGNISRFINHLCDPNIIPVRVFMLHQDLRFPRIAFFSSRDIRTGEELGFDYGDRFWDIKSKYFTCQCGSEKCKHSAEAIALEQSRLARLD
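Enzyme 20 nM + cpd, 15 min RT; add b-H3K9 pep 500 nM / SAM 20 uM; 2 h RT; anti-H3K9me1 Ab 0.5 ug/mL + SA donor / anti-rabbit acceptor beads 20 ug/mL each, 10 min; AlphaScreen read.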
ALOX12 inh: blocks human arachidonate 12S-lipoxygenase; AID 1671190; Potency, µM (series often up to 108 µM), inactives show at the highest dose activity change, negative = inhibition, most hits filed as inhibitors; actives 1.1% (n = 580,000); P18054; purified 12hLO, xylenol orange hydroperoxide absorbance; also: % is scaled to controls: 0 for no effect and ±100 for the full control effect
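Hydroperoxide product was detected by ferrous iron/xylenol orange as the 573 to 405 nm absorbance ratio. Arachidonic acid at 40 uM (final) was turned over for 30 min at room temperature by 150 nM human 12hLO, pH 7.0 Hepes buffer, after 15 min compound preincubation.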
Glioma ERSR ind: ER stress response induction in glioma. actives 0.02% (n = 420,000). U87-MG GRP78 promoter luciferase reporter, 16 h. Potency, µM, without a hit: top-dose activation, actives largely listed as activators; also: series mostly up to about 76 µM; % of control where 0% means no effect; nearly all actives have a fitted effect of over 35% in size
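ERSR induction read as luciferase luminescence (Bright-Glo, 10 min at room temperature) in stably transfected human U87-MG glioma cells exposed to compounds for 16 h, using GRP78 as sensor.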
VDR inh: blocks the human vitamin D receptor; actives 0.93% (n = 400,000); P11473; VDR-SRC2-3 peptide fluorescence polarization, 2 h; Potency, µM, for inactives: max response, negative = inhibition, usual class: inhibitors; also: % is scaled to controls: 0 for no effect and ±100 for the full control effect
Target sequence (P11473 whole entry, looked up): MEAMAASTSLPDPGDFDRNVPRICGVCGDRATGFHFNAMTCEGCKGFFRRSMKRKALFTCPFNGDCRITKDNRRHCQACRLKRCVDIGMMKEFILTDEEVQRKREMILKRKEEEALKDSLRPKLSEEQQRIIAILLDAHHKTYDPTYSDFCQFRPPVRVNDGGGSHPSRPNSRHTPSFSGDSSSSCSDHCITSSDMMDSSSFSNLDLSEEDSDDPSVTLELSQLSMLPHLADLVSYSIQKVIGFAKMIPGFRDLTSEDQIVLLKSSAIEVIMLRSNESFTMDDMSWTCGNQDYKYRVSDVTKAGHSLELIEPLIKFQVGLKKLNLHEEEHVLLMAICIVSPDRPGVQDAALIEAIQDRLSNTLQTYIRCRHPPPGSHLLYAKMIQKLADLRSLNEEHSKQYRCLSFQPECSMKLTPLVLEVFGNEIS
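Compounds are added to VDR with labelled SRC2-3 coactivator peptide and held 2 h at room temperature. Inhibition of the VDR–peptide interaction is then read as a change in fluorescence polarization.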
* marks the source's active call; other numbers are inactive results; [ ] = another dose, or the depositor's remark. Calls follow the shape of the dose curve; as a rule, active = well fitted curve in the direction sought with a large enough effect; inconclusive = small, poorly fitted or top-dose-only effect, or another doubt; inactive = no such curve, though single readings can be large; an effect the other way counts as inactive or inconclusive. Potency is read from the fitted curve at half-maximal effect.

`COc1ccc(N2CCN(Cc3nc(-c4ccc(Cl)cc4Cl)no3)CC2)cc1` gave Sfp inh -24.0%, G9a inh 2.24µM*, ALOX12 inh inconclusive, Glioma ERSR ind -7.6% and VDR inh -12.9%.
For CN(CCOc1ccccc1F)Cc1nc(N)nc(N(C)C)n1 the results were ALOX12 inh 37.3%.
`Cc1ccccc1Nc1c(-c2ccccn2)nc2c(C)cccn12` gave Sfp inh 6.4%, G9a inh 44.7µM*, ALOX12 inh -10.4%, Glioma ERSR ind -3.6% and VDR inh 17.6%.
For NC(=O)N1CCN(CCCN2c3ccccc3Sc3cc(Cl)ccc32)CC1 the results were ALOX12 inh inconclusive and Glioma ERSR ind -2.7%.
`COc1ccc(C2SCC(=O)N2CCc2ccc(OC)c(OC)c2)cc1` (stereo not given) gave Sfp inh -5.8%, G9a inh 11.2µM*, ALOX12 inh -1.2%, Glioma ERSR ind -6.8% and VDR inh 2.9%.
CC(=O)Nc1ccc(/C=N/Nc2nncc3ccccc23)cc1 was read as Sfp inh 89.1µM*, G9a inh 30.0%[0.501 µM], ALOX12 inh 92.4%, Glioma ERSR ind -7.8% and VDR inh -5.0%.
`CC1CC2(CC(C)(C(=O)CSc3n[nH]c(-c4ccccc4Cl)n3)OC2=O)C(=O)O1` (stereo not given) gave Sfp inh -6.7%, G9a inh inconclusive, ALOX12 inh inconclusive, Glioma ERSR ind -6.1% and VDR inh 19.7%.
COCCN1CCn2c(nc3cc([N+](=O)[O-])ccc32)C1 was read as Sfp inh 16.4%, G9a inh 35.5µM*, ALOX12 inh 1.3%, Glioma ERSR ind -2.1% and VDR inh 2.6%.
Screening O=C(O)c1cc(S(=O)(=O)Nc2ccccc2Cc2ccccc2)ccc1Cl returned Sfp inh 30.2%, G9a inh -15.8%, ALOX12 inh -6.3%, Glioma ERSR ind -2.0% and VDR inh -4.5%.
CCN(C(=O)CSc1nnc(C)n1Cc1ccccc1)C1CCS(=O)(=O)C1 (stereo not given) was read as Sfp inh -1.0%, G9a inh 25.1µM*, ALOX12 inh inconclusive, Glioma ERSR ind -2.4% and VDR inh 7.3%.
Screening CCOC(=O)c1c(N)sc(C(=O)Nc2ccccc2)c1C returned Sfp inh 20µM*, G9a inh -2.0%[0.501 µM], ALOX12 inh 0.0%, Glioma ERSR ind -5.8% and VDR inh inconclusive.
`Cc1cc(NC(=O)c2ccc(F)cc2)no1` gave Sfp inh 14.7%, G9a inh -6.2%, ALOX12 inh 22.3%, Glioma ERSR ind -2.8% and VDR inh -13.8%.
Screening O=C(CCn1ccc2ccc(Cl)cc21)Nc1ccc2c(c1)C(=O)N1CCC[C@H]1C(=O)N2 returned ALOX12 inh 3.9%.
Cc1cc(SCC(=O)NC(=O)NC2CC2)nc2ccccc12 was read as ALOX12 inh 32.4%.
Screening Cc1nn(C)c(C)c1CCC(=O)N1CCC(Cc2noc(-c3ccc(F)cc3)n2)C1 (stereo not given) returned ALOX12 inh 52.8%.
For N#C/C(=C/c1ccccc1OCc1ccccc1)c1ccccc1F the results were ALOX12 inh 24.0%.
`CC(C)(C)NC(=O)NC(=O)Cn1cc(C(F)(F)F)ccc1=O` gave Sfp inh -13.2%, G9a inh 21.5%[59 µM], ALOX12 inh 4.2%, Glioma ERSR ind -7.8% and VDR inh -18.1%.
CCCc1nnc(NC(=O)C2CC(=O)N(C3CCCC3)C2)s1 (stereo not given) was read as Sfp inh -19.4%, G9a inh 22.4µM*, ALOX12 inh inconclusive, Glioma ERSR ind -3.6% and VDR inh -20.6%.
Screening COC(=O)/C(C#N)=C\c1cn[nH]c1C(C)(C)C returned ALOX12 inh -11.7%.
For O=c1cc(O)nc(-c2ccc(Cl)cc2)s1 the results were Sfp inh 17.8µM*, G9a inh 28.2µM*, ALOX12 inh 44.7µM*, Glioma ERSR ind 0.8% and VDR inh inconclusive.
Cc1ccc(C(O)CNC(=O)Nc2c(C)cc(C)cc2C)cc1 (stereo not given) was read as ALOX12 inh 3.0%.
`O=C(NCc1ccccc1)C1(C(F)(F)F)C/C(=C/Cc2ccccc2)CCCO1` (stereo not given) gave Sfp inh -9.8%, Glioma ERSR ind -3.0% and VDR inh -7.1%.
Screening CCC(C)(C)n1nnnc1C(c1ccc(OC)c(OC)c1)N1CCN(c2ccc(OC)cc2)CC1 (stereo not given) returned Sfp inh 18.1%, G9a inh 11.2µM*, ALOX12 inh inconclusive, Glioma ERSR ind -7.1% and VDR inh 4.5%.
`CCOc1ccc(CCNC(=O)C2CC(C)=CCC2C(=O)O)cc1OCC` (stereo not given) gave Sfp inh 7.5%, G9a inh 22.4µM*, ALOX12 inh -3.5%, Glioma ERSR ind -7.1% and VDR inh 13.5%.
CCC(C)n1nnc2cc(S(=O)(=O)N3CCC(C(=O)NCc4ccc(OC)cc4)CC3)ccc21 (stereo not given) was read as ALOX12 inh 9.4%.
`COc1ccc2c(CN3CCN(c4ccccc4O)CC3)cc(=O)oc2c1` gave ALOX12 inh -17.6%.
For CCOC(=O)C(NCCCO)c1ccccc1 (stereo not given) the results were Sfp inh -1.3%, G9a inh 50.1µM*, ALOX12 inh inconclusive, Glioma ERSR ind 1.8% and VDR inh -9.4%.
`COc1ccccc1C1=NS(=O)(=O)N(C)C(C(=O)Nc2ccn(Cc3ccc(C)cc3)n2)=C1` gave ALOX12 inh 14.9%.
For CC(C)c1ccc(NC2CCCN(C(=O)c3cccc4nccnc34)C2)cc1 (stereo not given) the results were Sfp inh 13.0%, G9a inh -5.8%[59 µM], ALOX12 inh -0.4%, Glioma ERSR ind -5.8% and VDR inh -13.7%.
`Cc1ccc(-c2cc(C(=O)Nc3nccs3)c3ccccc3n2)c(C)c1` gave Sfp inh -8.5%, G9a inh -14.8%[59 µM], ALOX12 inh -3.7%, Glioma ERSR ind -5.4% and VDR inh -24.5%.
For O=C(NNC(=O)C1CCCCC1)C(=O)NC1CCCCC1 the results were Sfp inh -1.1%, G9a inh 10µM*, ALOX12 inh 9.4%, Glioma ERSR ind -4.5% and VDR inh 14.1%.
NS(=O)(=O)c1ccc(NC(=S)NCCc2ccccc2)cc1 was read as Sfp inh 7.94µM*, G9a inh 11.2µM*, ALOX12 inh inconclusive, Glioma ERSR ind 2.0% and VDR inh -19.4%.
`CCn1nc(C(=O)Nc2ccc(OC)c(OC(F)F)c2)c2ccccc2c1=O` gave ALOX12 inh 13.7%.
CCC(CC)c1nnc(NC(=O)c2ccco2)s1 was read as Sfp inh inconclusive, G9a inh 44.7µM*, ALOX12 inh -21.4%, Glioma ERSR ind 4.8% and VDR inh 1.8%.
Screening CNc1c(NS(=O)(=O)c2ccc(N3CCCC3=O)cc2)c(=O)oc2ccccc12 returned ALOX12 inh 7.5%.
CC(=O)C1=C(C)NC(SCC(=O)c2ccc(Cl)c(Cl)c2)=C(C#N)C1c1ccco1 (stereo not given) was read as Sfp inh 3.55µM*, G9a inh inconclusive, ALOX12 inh inconclusive, Glioma ERSR ind 1.8% and VDR inh 13.4%.
For COc1cc(/C=N/Nc2ccc([N+](=O)[O-])cc2S(=O)(=O)N2CCOCC2)cc(OC)c1OC the results were Sfp inh 15.7%, G9a inh inconclusive, ALOX12 inh -9.6%, Glioma ERSR ind -3.5% and VDR inh -20.6%.
Screening Cc1cc(-c2csc(N)n2)c(C)n1Cc1ccco1 returned Sfp inh 50.1µM*, G9a inh 17.8µM*, ALOX12 inh -27.9%, Glioma ERSR ind -2.9% and VDR inh -26.2%.
